Shiga toxin inh – blocks Shiga toxin action in Vero cells; 9.2% of 290,000 active; Vero cells, Shiga toxin protein synthesis inhibition reporter; inhibition, % at 38.7 µM; in the data active = inhibition mostly above about 28%, no sharp cut-off; inactive = mostly below about 43%; also: 0% is about no effect
HCMV antiviral – blocks human cytomegalovirus replication. 4.5% of 410,000 active. HFF cells, HCMV-luciferase reporter, 72 h; active compounds read low. activity change, negative = inhibition, % at 57.5 µM; in the data active = activity change below about -60%; inconclusive = no clear call, values can overlap the other calls; inactive = above about -39%; also: % is scaled to controls: 0 for no effect and ±100 for the full control effect
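Cell-based, HFFs, 1000 cells/well, 16 h 37C; cpds in DMSO + HCMV-luc, MOI 1 PFU/cell; 72 h 37C; OneGlo luminescence after 5 min RT; norm. to buffer vs Salinomycin 10uM.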
Pf growth 48h – P. falciparum growth inhibition at 48 hours (one generation); P. falciparum luciferase growth in erythrocytes, 48 h; Potency, µM (doses to about 28.7 µM), for inactives: top-dose activity change, negative = inhibition, usual class: inhibitors; 5.9% of 310,000 active; also: potency is read from the fitted curve at half-maximal effect; % is scaled to controls: 0 for no effect and ±100 for the full control effect
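Growth was read as firefly luciferase luminescence after a 48 h, 37 C, 5% CO2 exposure of compounds to reporter-bearing P. falciparum cultures (0.1% parasitemia, 2% hematocrit final) in Albumax-supplemented RPMI 1640.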
Cycloheximide cs – affects cycloheximide protein synthesis inhibition readout, counter-screen; cell reporter, cycloheximide protein synthesis inhibition counterscreen; 12% of 300,000 active; max response, %; in the data active = max response mostly above about 13%, no sharp cut-off; inactive = mostly below about 14%; also: read at 38.3 µM for the half of the compounds with a filed dose; 0% is about no effect
HCV inhibitor – blocks hepatitis C virus. 3.4% of 340,000 active. Potency, µM (top dose mostly 41.8 µM), without a hit: at the highest dose activity change, negative = inhibition, hits mostly inhibitors. Huh7.5.1 HCVcc-Cre infection, luciferase reporter, 44 h. AID 651820; also: potency is read from the fitted curve at half-maximal effect; % is scaled to controls: 0 for no effect and ±100 for the full control effect
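1,000 cells/well; 4 h culture; + compound; + HCVcc-Cre (~0.5 moi); 44 h; luciferase substrate, RT 15 min; read 15 sec.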
Pf growth 96h – inhibits malaria parasite growth, 96 h; P. falciparum luciferase reporter growth, 96 h; Potency, µM (highest dose often 28.7 µM), for inactives: at the highest dose activity change, negative = inhibition, hits mostly inhibitors; 6.9% of 320,000 active; also: potency is read from the fitted curve at half-maximal effect; % is scaled to controls: 0 for no effect and ±100 for the full control effect
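P. falciparum expressing integrated firefly luciferase grown in erythrocytes (2% hematocrit, 0.05% parasitemia final) with compounds for 96 hours at 37 C, 5% CO2. Growth inhibition read as loss of luminescence after adding luciferase detection reagent.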
Starred values were filed as active, the others as inactive; [ ] = remark or other dose. A selection: hits, their analogues and other compounds. The true share with any hit is near 21%. Unless noted, calls follow the shape of the dose curve; as a rule, active = well fitted inhibition curve with a large enough effect; inconclusive = small, poorly fitted or top-dose-only effect, or another doubt; inactive = no such curve, though single readings can be large or run the other way.

Screening CN(c1ccc(C(=O)Nc2cccc(O)c2)cc1)S(=O)(=O)c1ccccc1 returned Shiga toxin inh 21, HCMV antiviral 1, Pf growth 48h -5%, Cycloheximide cs 19*, HCV inhibitor inconclusive and Pf growth 96h -23%.
Screening Cc1ccc2oc(C(=O)Nc3cc(C)on3)c(C)c2c1 returned HCMV antiviral inconclusive, Pf growth 48h 267%, HCV inhibitor 22% and Pf growth 96h 321%.
Screening CCN(CC)C(=S)SCC(=O)Nc1cccc(C(F)(F)F)c1 returned HCMV antiviral -20 and HCV inhibitor inconclusive.
For CCCC(=O)N1CCN(c2nc3ccccc3s2)CC1 the results were Shiga toxin inh 42*, HCMV antiviral inconclusive, Pf growth 48h 21%, Cycloheximide cs 42*, HCV inhibitor inconclusive and Pf growth 96h 268%.
Screening CCOC(=O)COc1cnc2ccccc2n1 returned Shiga toxin inh 13, HCMV antiviral 28, Pf growth 48h inconclusive, Cycloheximide cs 2, HCV inhibitor 17% and Pf growth 96h 0%.
For CCCCn1c2nc3ccccc3nc2c2c(=O)n(C(C)CC)cnc21 (stereo unspecified) the results were Shiga toxin inh -23, HCMV antiviral -32, Pf growth 48h 19%, Cycloheximide cs -4, HCV inhibitor 13% and Pf growth 96h 9%.
Screening CC1=C(/C=C/C(C)=C\C=C\C(C)=C\C(=O)O)C(C)(C)CCC1 returned Shiga toxin inh 18 and Cycloheximide cs 16.
COC(=O)c1cnn2c3c(c(C)nc12)CCCC3 was read as Shiga toxin inh 73*, HCMV antiviral 92, Pf growth 48h 37%, Cycloheximide cs 59*, HCV inhibitor 0% and Pf growth 96h 0.93µM*.
`CC(C)(C)c1ccc(C(=O)/C=C2\NC(=O)CS2)cc1` gave Shiga toxin inh 49, HCMV antiviral 65, Pf growth 48h 142%, Cycloheximide cs 26*, HCV inhibitor -16% and Pf growth 96h -34%.
COc1ccc(N2C(=O)C3CCCN3C2=S)cc1 (stereo unspecified) was read as Shiga toxin inh -5, HCMV antiviral 13, Pf growth 48h -5%, Cycloheximide cs -1, HCV inhibitor -2% and Pf growth 96h inconclusive.
Screening ClCc1nnc(-c2cc3c(s2)CCCC3)o1 returned Shiga toxin inh 67*, HCMV antiviral -16, Pf growth 48h inconclusive, Cycloheximide cs 50*, HCV inhibitor inconclusive and Pf growth 96h 10µM*.
Screening Cc1cc(C)nc(NS(=O)(=O)c2ccc(N/C=C\C(=O)c3ccc(Cl)cc3)cc2)n1 returned Shiga toxin inh 53, HCMV antiviral 29, Pf growth 48h 6%, Cycloheximide cs 19, HCV inhibitor 8% and Pf growth 96h inconclusive.
For O=C(Nc1ccc(C(=O)OC2CCCCC2)cc1)c1ccncc1 the results were Shiga toxin inh 7, HCMV antiviral -78*, Pf growth 48h 13%, Cycloheximide cs 12, HCV inhibitor inconclusive and Pf growth 96h 5.2µM*.
For COc1cc(C(=S)N2CCOCC2)ccc1OS(=O)(=O)c1ccc(NC(C)=O)cc1 the results were Shiga toxin inh 16, HCMV antiviral -73*, Pf growth 48h 14%, Cycloheximide cs -2, HCV inhibitor inconclusive and Pf growth 96h 20%.
Screening O=C(C1CCC1)N1CCN(S(=O)(=O)c2ccc(Br)cc2Cl)CC1 returned HCMV antiviral -37, Pf growth 48h inconclusive, HCV inhibitor inconclusive and Pf growth 96h inconclusive.
For O=C(NC1CC1)c1ccc2c(c1)ncn2C1CCCC1 the results were Shiga toxin inh 69*, HCMV antiviral -8, Pf growth 48h 56%, Cycloheximide cs 33*, HCV inhibitor 3% and Pf growth 96h 54%.
`CCOc1ccc(-c2[nH]ncc2Oc2ccccc2OC)c(O)c1` gave Shiga toxin inh 35, HCMV antiviral inconclusive, Pf growth 48h 8.3µM*, Cycloheximide cs 3 and HCV inhibitor -26%.
